A number with no mark means an inactive call. How the calls were made is not given here.

For orientation: inhibition means the relative decrease from the control value, in per cent.

For this assay, the target named is L-lactate dehydrogenase (Plasmodium falciparum (isolate CDC / Honduras)) (UniProt Q27743). Briefly: PfLDH activity inhibition – cell lysate, 3D7 strain, counter-screen for P. falciparum growth inhibition project (AID 2304).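 Further: 0% = vehicle and 100% = reference inhibitor.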 The following applies: P. falciparum 3D7 crude extract, LDH APAD/NBT absorbance; at 2 µM; active compounds read high. (In general: The purpose of a counterscreen is to sort out artefacts and off-target activity.)
Chain of L-lactate dehydrogenase (Plasmodium falciparum (isolate CDC / Honduras)) (Q27743 whole entry, looked up): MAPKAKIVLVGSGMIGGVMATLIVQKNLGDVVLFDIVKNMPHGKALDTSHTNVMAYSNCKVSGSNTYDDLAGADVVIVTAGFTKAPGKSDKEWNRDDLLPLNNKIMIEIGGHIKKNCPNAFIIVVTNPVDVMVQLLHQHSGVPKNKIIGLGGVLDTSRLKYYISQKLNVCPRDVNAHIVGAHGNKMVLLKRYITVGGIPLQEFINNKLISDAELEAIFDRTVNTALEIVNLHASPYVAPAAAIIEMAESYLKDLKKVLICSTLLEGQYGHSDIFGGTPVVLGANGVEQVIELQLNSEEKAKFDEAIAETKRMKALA
For the molecule `O=C(Nc1ccc(-c2nc3ccccc3[nH]2)cc1)c1cncc(Br)c1`, the inhibition was 1%. The result for `NCc1ccc(CNCc2ccc(-c3ccc(-c4nc5ccc(C(F)(F)F)cc5[nH]4)s3)cc2)cc1` reads -2%. For `O=C(Nc1cccc(CN2CCN(Cc3ccc(O)cc3)CC2)c1)c1cccc(C(F)(F)F)c1`, the inhibition is 2%. For `O=C(Nc1ccc(C(F)(F)F)cc1)c1ccc(S(=O)(=O)NCC2CCCN(CC3CCCCC3)C2)cc1` (centres undefined), the inhibition was -7%. The result for `O=C(/C=C/c1ccc(Cl)c(Cl)c1)NCCCCCN1CCC(NC(=O)NC2CCCCCC2)CC1` reads -3%; that for `O=C(/C=C/c1ccc(Cl)cc1)NCCCCCN1CCCC(C(=O)Nc2ccc(Cl)c(Cl)c2)C1` (centres undefined), -3%; that for `Cc1ccc2nc(C)cc(Nc3ccccc3O)c2c1`, -3%. As to `COc1ccc(NC(=O)CSc2nc(-c3ccccc3Cl)ns2)cc1OC`, the inhibition is -2%. As for `COc1c(Br)cc(Br)cc1C(C)=O`, the figure is 1%; as for `COc1cc2c(cc1OCCN1CCC(N)CC1)N(C(=O)/C=C/c1ccccc1Cl)CC2`, -7%; as for `COc1ccccc1C(=O)Nc1cccc(N2CCC(NCc3ccc(-n4cccn4)cc3)CC2)c1`, -1%. Turning to `CC(C)c1cc(Oc2c(I)cc(CCNCc3ccccc3)cc2I)ccc1O`, the inhibition is 4%. For the molecule `Cc1cc(Nc2cccc(Cl)c2)nc2ccc(NC(=O)c3ccc(=O)[nH]c3)cc12`, the inhibition was 4%.

`O=C(O)c1ccc2nc(-c3ccccn3)c(-c3ccccn3)nc2c1`: the inhibition is 4%. `Cc1cc(NN=Cc2cccc([N+](=O)[O-])c2)c2ccc(F)cc2n1`: the inhibition was -8%.

With `OC1(Cc2ccccc2)CCN(Cc2cccc(-c3c[nH]c4nc(NC5CCCC5)ncc34)c2)CC1`, the inhibition was 4%. The result for `COC(=O)c1noc(C)c1I` reads -9%; that for `CC(C)(CNCc1ccc(C(F)(F)F)cc1)c1nc(-c2ccc(Cl)c(O)c2)c(-c2ccncc2)[nH]1`, -1%.

Turning to `CC1=C(C(=O)Nc2ccc(Cl)cc2)C(c2ccncc2)n2nc(C(F)(F)F)nc2N1` (centres undefined), the inhibition is -5%. As for `O=C(Cc1cccnc1)N(Cc1ccc(-c2ccc(CNCc3cccnc3)cn2)cc1)C1CCN(Cc2ccccc2)CC1`, the figure is -3%. On to `CS(=O)(=O)c1ccccc1CNC(=O)c1ccc(-c2ccc(-c3nc4ccc(C(F)(F)F)cc4[nH]3)s2)cc1`, for which the inhibition is 9%. The result for `Cc1ccc(NC(=O)c2cccc(C#N)c2)cc1-c1ccc(C(=O)Nc2ccncc2)cc1` reads -1%; that for `O=C(/C=C/c1ccc(Cl)c(Cl)c1)NC1CCC(CN2CCC(c3nc4ncccc4[nH]3)CC2)CC1` (centres undefined), -1%; that for `OC(CNCc1cccc(Oc2ccc(Cl)cc2)c1)c1cc(C(F)(F)F)cc(C(F)(F)F)c1` (centres undefined), 8%. As for `NC(=O)CCC(NC(=O)CNC(=O)Nc1cccc(C(F)(F)F)c1)C(=O)O` (centres undefined), the figure is 4%; as for `CS(=O)(=O)c1ccc(CNCc2ccc(-c3ccc(-c4nc5ccc(C(F)(F)F)cc5[nH]4)cc3)cc2)cc1`, 3%; as for `O=C(Nc1ccc(Br)cc1)N(CCN1CCOCC1)CC(O)COc1ccc(Cl)c(F)c1` (centres undefined), -4%.

On to `COc1ccc(Nc2ncc3c(-c4cccc(NC(=O)Cc5ccncc5)c4)c[nH]c3n2)cc1OC`, for which the inhibition is 1%. With `CN(C)c1ccc(-c2ccc(C(=O)NC3CCN(Cc4ccc(C(C)(C)C)cc4)CC3)s2)cc1`, the inhibition is -4%. As for `Cc1ccc(-c2cc(C(=O)Nc3ccc(S(=O)(=O)N4CCCCC4C)cc3)[nH]n2)c(O)c1` (centres undefined), the inhibition is 0%.

On to `CCn1c2ccccc2c2cc(C=NNc3cc(C)nc4ccccc34)ccc21`, for which the inhibition is -2%. As for `CC(=O)Nc1ncc(C(=O)Nc2cccc(-c3ccc(-c4nc5ccc(C(F)(F)F)cc5[nH]4)cc3)c2)s1`, the figure is -4%. In the case of `Cc1nc2nc(N)nc(N)c2c(C)c1Cc1cccc(F)c1`, the inhibition was -5%. As for `O=[N+]([O-])c1ccc(/C=N/Nc2cc(-c3ccccc3)nc3ccccc23)o1`, the figure is -5%. As for `CC(=O)Nc1nc(C(=O)Nc2ccc(-c3ccc(-c4nc5ccccc5[nH]4)cc3)cc2)cs1`, the inhibition was -5%.

As for `COc1cccc2cc(C(=O)N[C@@H](CC(C)C)C(=O)N[C@H](/C=N/N(C)C(=O)OC(C)(C)C)Cc3ccccc3)oc12`, the inhibition is -3%. As for `Cc1cc(NN=Cc2ccc(Cl)cc2)c2cccc(C)c2n1`, the inhibition is 2%. For the molecule `Cc1onc(-c2ccccc2Cl)c1C(=O)Nc1cc(Cl)c(Cl)cc1Cl`, the inhibition is 7%. The result for `Cc1cccc2[nH]c(-c3ccc(-c4ccc(CN5CCC(CCN6CCCCC6)CC5)cc4)cc3)nc12` reads 6%.

The values are drawn from PubChem BioAssay.
